Laboratory results reported in ChEMBL document CHEMBL1961873, “Compounds: GSK PKIS; Assays: Nanosyn kinase panel” (2012).

The compounds below were run against Tyrosine-protein kinase Srms (Homo sapiens) (UniProt Q9H3Y6). Settings: at 1 µM.
Sequence of Tyrosine-protein kinase Srms (Homo sapiens) (Q9H3Y6 whole entry): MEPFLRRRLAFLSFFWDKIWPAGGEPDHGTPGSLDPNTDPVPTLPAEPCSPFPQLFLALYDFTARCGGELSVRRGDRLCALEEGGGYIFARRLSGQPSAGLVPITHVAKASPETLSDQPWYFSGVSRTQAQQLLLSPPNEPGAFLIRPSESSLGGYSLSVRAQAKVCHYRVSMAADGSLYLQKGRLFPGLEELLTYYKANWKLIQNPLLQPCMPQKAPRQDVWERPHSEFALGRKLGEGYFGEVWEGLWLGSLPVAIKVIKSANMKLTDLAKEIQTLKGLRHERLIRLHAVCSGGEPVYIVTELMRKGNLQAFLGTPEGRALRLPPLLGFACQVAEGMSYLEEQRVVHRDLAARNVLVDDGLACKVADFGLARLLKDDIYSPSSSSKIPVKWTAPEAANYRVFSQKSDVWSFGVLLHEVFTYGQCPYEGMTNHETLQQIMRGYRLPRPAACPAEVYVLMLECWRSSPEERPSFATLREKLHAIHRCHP
With `COc1cc2ncnc(Nc3ccc(C)c(O)c3)c2cc1OC` the inhibition was 18.7%.
`Cc1cc(-c2ccccn2)cc(C)c1/C=C/c1cncc(-c2nn[nH]n2)c1` was tested, and the inhibition was 11.8%.
With `CC(C)c1ccc2c(c1)NC(=O)/C2=N/Nc1ccc(S(N)(=O)=O)cc1` the inhibition was 0.2%.
`CCn1c(-c2nonc2N)nc2ccc(F)cc21` was tested, and the inhibition was -0.49%.
Compound `CN(c1ccc(NC(=O)Nc2ccc(OC(F)(F)F)cc2)cc1)c1ccnc(Nc2cccc(S(N)(=O)=O)c2)n1` has an inhibition of 14.3%.
`c1ccc(Nc2ncc(-c3ccccc3)o2)cc1` was tested, and the inhibition was 2.19%.
For `CCOc1nccc2c1nc(-c1nonc1N)n2CC`, the inhibition was 5.69%.
Work on `COc1cccc(-n2ncc3c(N/N=C/c4ccc(S(C)(=O)=O)cc4)ncnc32)c1` yielded an inhibition of 17.8%.
Work on `Cc1ccc2c(-c3ccnc(Nc4cccc(C(F)(F)F)c4)n3)c(-c3ccccc3)nn2n1` yielded an inhibition of 22.1%.
Work on `NS(=O)(=O)c1cccc(Nc2cc(-c3ccc(F)cc3)n[nH]2)c1` yielded an inhibition of 2.26%.
`CCCN1CCCC(c2ccc(Nc3nc(Nc4cc(F)ccc4C(N)=O)c4cc[nH]c4n3)c(OC)c2)C1` (centres undefined) showed an inhibition of 22.1%.
With `c1ccc(Cc2nc3ccc(Nc4ncnc5ccccc45)cc3[nH]2)cc1` the inhibition was -2.82%.
With `CN1CCN(C(=O)c2ccc(NC(=O)Nc3ccc(N(C)c4ccnc(Nc5ccc(CS(C)(=O)=O)cc5)n4)cc3)cc2)CC1` the inhibition was 5.6%.
`N#Cc1cccc(Nc2nccc(-c3cnn4ncccc34)n2)c1` gave an inhibition of 14.7%.
`Nc1nccc(-c2c(-c3ccc(F)cc3)ncn2CCCN2CCOCC2)n1` was tested, and the inhibition was 1.12%.
`COc1cc(/C=N/Nc2ncnc3c2cnn3C(C)C)ccc1O` was tested, and the inhibition was 4.98%.
Work on `O=C(Nc1ccc(Oc2ccc3[nH]c(NC(=O)c4ccco4)nc3c2)cc1)Nc1cc(C(F)(F)F)ccc1F` yielded an inhibition of -0.11%.
`Cc1ccc(Nc2ccnc(Nc3cccc(C(N)=O)c3)n2)cc1O` showed an inhibition of 41%.
For `COC(=O)c1cncc(/C=C/c2c(C)cc(O)cc2C)c1`, the inhibition was 12.7%.
`Cc1cc(O)cc(C)c1/C=C/c1cncc(C(=O)N(C)C)c1` showed an inhibition of 1.27%.
For `NC(=O)c1cccc(Nc2nccc(Nc3cccc(F)c3)n2)c1`, the inhibition was 5.6%.
`COc1cc2ncnc(Nc3ccc4c(cnn4Cc4ccccc4)c3)c2cc1OC` gave an inhibition of 4.63%.
Work on `CCn1c(-c2nonc2N)nc2c(C#CC(C)(C)O)nc(OCCNC)cc21` yielded an inhibition of -2.34%.
`Nc1nccc(C#Cc2cncnc2Nc2ccc(OCc3cccc(F)c3)c(Cl)c2)n1` was tested, and the inhibition was -3.68%.
`COC(=O)Nc1nc2cc(Oc3ccc(NC(=O)Nc4cccc(Br)c4)cc3)ccc2[nH]1` showed an inhibition of 3.49%.
In the case of `O=C1Nc2ccccc2/C1=C/Nc1ccc2[nH]c(=O)[nH]c2c1`, the inhibition is reported as 3.2%.
Compound `NS(=O)(=O)c1ccc(Nc2cc(-c3cccc(O)c3)n[nH]2)cc1` has an inhibition of -7.29%.
In the case of `COc1cc2ncn(-c3cc(OCc4ccccc4S(C)(=O)=O)c(C#N)s3)c2cc1OC`, the inhibition is reported as 26.9%.
`CC(C)c1ccc(Nc2nccc(-c3cnn4ncccc34)n2)cc1` was tested, and the inhibition was 3.15%.
Work on `NS(=O)(=O)c1ccc(N/N=C2\C(=O)Nc3ccc(Cl)cc32)cc1` yielded an inhibition of 0.2%.
Compound `FC(F)(F)c1ccc(-c2nn3ncccc3c2-c2ccnc(Nc3ccc4c(c3)OCCO4)n2)cc1` has an inhibition of 8.73%.
Work on `Nc1ccc(C#Cc2cncnc2Nc2ccc(OCc3cccc(F)c3)c(Cl)c2)cc1` yielded an inhibition of -0.77%.
`Cc1ccc(O)cc1Nc1ccnc2ccc(S(C)(=O)=O)cc12` gave an inhibition of 69%.
`NS(=O)(=O)c1ccc(NC=C2C(=O)Nc3ccc4ncsc4c32)cc1` showed an inhibition of 0.07%.
